In PubChem BioAssay (NCATS):
Inconclusive results are not listed. The source made the active and inactive calls. Calls come from the whole dose curve; as a rule, active = well fitted curve in the direction sought with a large enough effect; inconclusive = small, poorly fitted or top-dose-only effect, or another doubt; inactive = no such curve, though single readings can be large; an effect the other way counts as inactive or inconclusive.

Assays:
[1] = qHTS of pediatric cancer cell lines to identify multiple opportunities for drug repurposing: Primary screen for BT-37 cells (AID 1347094); note: potency is the fitted concentration of half-maximal effect
In short: (§1)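 Cells seeded at 500-1,000 cells/well in growth media, rested 5 hours at 37 degrees C, 5% CO2, then dosed; MIPE compounds at 11-point (from 0.78 nM) and NPC at 8-point (from 0.59 nM) final concentrations. Viability by CellTiter-Glo luminescence after 48 hours.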

[2] = qHTS of pediatric cancer cell lines to identify multiple opportunities for drug repurposing: Primary screen for U-2 OS cells (AID 1347096); note: nearly all actives have a fitted effect of over 50% in size; note: potency is the fitted concentration of half-maximal effect
In short: (§2)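 Cells (500-1,000/well) in growth media were settled 5 h at 37 degrees C, then given compounds for 48 h. Viability was read as CellTiter-Glo luminescence. Primary runs used MIPE at 11 points (0.78 nM-46 µM) and NPC at 8 points (0.59 nM-46 µM); follow-ups used 11 points.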

[3] = qHTS of pediatric cancer cell lines to identify multiple opportunities for drug repurposing: Primary screen for NB1643 cells (AID 1347099); note: nearly all actives have a fitted effect of over 50% in size; note: potency is the fitted concentration of half-maximal effect
In short: as §1

[4] = qHTS of pediatric cancer cell lines to identify multiple opportunities for drug repurposing: Primary screen for BT-12 cells (AID 1347101); note: nearly all actives have a fitted effect of over 25% in size; note: potency is the fitted concentration of half-maximal effect
In short: (§3)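 Cells (500-1,000/well) rested 5 h, then received compounds for 48 h; metabolically active cells were measured by CellTiter-Glo luminescence. Final concentrations spanned up to 46 µM (MIPE, 11-point) or 0.59 nM-46 µM (NPC, 8-point) in primary screens, 11-point in follow-ups.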

[5] = qHTS of pediatric cancer cell lines to identify multiple opportunities for drug repurposing: Primary screen for Rh18 cells (AID 1347102); note: nearly all actives have a fitted effect of over 65% in size; note: potency is the fitted concentration of half-maximal effect
In short: as §2

[6] = qHTS of pediatric cancer cell lines to identify multiple opportunities for drug repurposing: Primary screen for RD cells (AID 1347104); note: nearly all actives have a fitted effect of over 55% in size; note: potency is the fitted concentration of half-maximal effect
In short: as §1

[7] = qHTS of pediatric cancer cell lines to identify multiple opportunities for drug repurposing: Primary screen for MG 63 (6-TG R) cells (AID 1347105); note: nearly all actives have a fitted effect of over 50% in size; note: potency is the fitted concentration of half-maximal effect
In short: as §1

[8] = qHTS of pediatric cancer cell lines to identify multiple opportunities for drug repurposing: Primary screen for control Hh wild type fibroblast cells (AID 1347106);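 note: series mostly up to about 46 µM; a drop in luminescence marks cytotoxicity and a rise apparent proliferation; nearly all actives have a fitted effect of over 55% in size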
In short: as §2

[9] = qHTS of pediatric cancer cell lines to identify multiple opportunities for drug repurposing: Primary screen for Rh30 cells (AID 1347107); note: nearly all actives have a fitted effect of over 75% in size; note: potency is the fitted concentration of half-maximal effect
In short: as §2

[10] = qHTS of pediatric cancer cell lines to identify multiple opportunities for drug repurposing: Primary screen for Rh41 cells (AID 1347108); note: nearly all actives have a fitted effect of over 70% in size; note: potency is the fitted concentration of half-maximal effect
In short: as §1

[11] = qHTS of pediatric cancer cell lines to identify multiple opportunities for drug repurposing: Primary screen for NB-EBc1 cells (AID 1347095); note: potency is the fitted concentration of half-maximal effect
In short: as §1

[12] = qHTS of pediatric cancer cell lines to identify multiple opportunities for drug repurposing: Primary screen for LAN-5 cells (AID 1347100); note: potency is the fitted concentration of half-maximal effect
In short: as §2

[13] = qHTS of pediatric cancer cell lines to identify multiple opportunities for drug repurposing: Primary screen for OHS-50 cells (AID 1347103); note: nearly all actives have a fitted effect of over 40% in size; note: potency is the fitted concentration of half-maximal effect
In short: as §3

[14] = qHTS of pediatric cancer cell lines to identify multiple opportunities for drug repurposing: Primary screen for Saos-2 cells (AID 1347097); note: nearly all actives have a fitted effect of over 40% in size; note: potency is the fitted concentration of half-maximal effect
In short: as §1

[15] = qHTS of pediatric cancer cell lines to identify multiple opportunities for drug repurposing: Primary screen for SK-N-SH cells (AID 1347098); note: nearly all actives have a fitted effect of over 65% in size; note: potency is the fitted concentration of half-maximal effect
In short: as §3

[16] = qHTS of pediatric cancer cell lines to identify multiple opportunities for drug repurposing: Confirmatory screen for NB1643 cells (AID 1347109); note: potency is the fitted concentration of half-maximal effect; nearly all actives have a fitted effect of over 45% in size
In short: as §2

[17] = qHTS of pediatric cancer cell lines to identify multiple opportunities for drug repurposing: Confirmatory screen for A673 cells (AID 1347110);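 note: cells exposed to compound for 48 h before the viability read; nearly all actives have a fitted effect of over 65% in size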; note: potency is the fitted concentration of half-maximal effect
In short: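 A673 cells seeded at 500-1,000 cells/well, rested 5 h, then dosed; primary MIPE 11-point (0.78 nM to 46 µM), NPC (0.59 nM to 46 µM); confirmatory 11-point. CellTiter-Glo luminescence after 48 h.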

[18] = qHTS of pediatric cancer cell lines to identify multiple opportunities for drug repurposing: Confirmatory screen for SK-N-MC cells (AID 1347111);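 note: potency is the fitted concentration of half-maximal effect; cells exposed to compound for 48 h before the readout; nearly all actives have a fitted effect of over 70% in size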
In short: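 Metabolically active cells were quantified by ATP-dependent luminescence (CellTiter-Glo, 15 min at room temperature) following 48 h treatment. Cells had been plated at 500-1,000 per well and settled for 5 h beforehand.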

[19] = qHTS of pediatric cancer cell lines to identify multiple opportunities for drug repurposing: Confirmatory screen for LAN-5 cells (AID 1347113); note: nearly all actives have a fitted effect of over 65% in size; note: potency is the fitted concentration of half-maximal effect
In short: as §2

[20] = qHTS of pediatric cancer cell lines to identify multiple opportunities for drug repurposing: Confirmatory screen for BT-12 cells (AID 1347112); note: potency is the fitted concentration of half-maximal effect; nearly all actives have a fitted effect of over 55% in size
In short: as §2

SMILES | Potency [1] | Potency [2] | Potency [3] | Potency [4] | Potency [5] | Potency [6] | Potency [7] | Potency [8] | Potency [9] | Potency [10] | Potency [11] | Potency [12] | Potency [13] | Potency [14] | Potency [15] | Potency [16] | Potency [17] | Potency [18] | Potency [19] | Potency [20]
CCCCCCCN(CC)CCCC(O)c1ccc(NS(C)(=O)=O)cc1 (centres undefined) | inactive | inactive | inactive | inactive | inactive | inactive | inactive | inactive | inactive | inactive |  |  |  |  |  |  |  |  |  | 
COc1cc(N2CCC(C(N)=O)CC2)ccc1Nc1nc(N)c(Cl)c(Nc2ccccc2S(=O)(=O)C(C)C)n1 | inactive |  | 526 nM (active) | inactive |  |  |  |  | inactive | 590 nM (active) | 743 nM (active) | 235 nM (active) | 61.1 nM (active) |  |  |  |  |  |  | 
CCCCCCCCCCCCc1ccc(S(=O)(=O)Nc2nncs2)cc1 | inactive | inactive |  | inactive | inactive | inactive | inactive | inactive | inactive |  |  | inactive |  | 18700 nM (active) |  |  |  |  |  | 
NC1=N[C@H]2[C@H](CS[C@H]2CCCCC(=O)O)N1 | inactive |  | inactive | inactive | inactive | inactive | inactive | inactive | inactive | inactive |  | inactive | inactive | inactive | inactive |  |  |  |  | 
CC(=O)C1=C(O)C=C2Oc3c(C(C)=O)c(O)c(C)c(O)c3C2(C)C1=O (centres undefined) | 1370 nM (active) | inactive |  | 1720 nM (active) |  |  | inactive | inactive | inactive | inactive |  |  | 1720 nM (active) | 1480 nM (active) | inactive |  |  |  |  | 
CN[C@@H]1C[C@H]2O[C@@](C)([C@H]1OC)n1c3ccccc3c3c4c(c5c6ccccc6n2c5c31)C(=O)N[C@H]4O |  | 2960 nM (active) |  | 27300 nM (active) | 590 nM (active) | 1050 nM (active) | 187 nM (active) |  |  | 5900 nM (active) | 166 nM (active) | 1320 nM (active) |  | 235 nM (active) | 607 nM (active) | 737 nM (active) | 369 nM (active) | 233 nM (active) | 928 nM (active) | 
CC(C(C)N1CC(=O)NC(=O)C1)N1CC(=O)NC(=O)C1 (centres undefined) |  | inactive |  | inactive | inactive | inactive | inactive | inactive | inactive | inactive | 264 nM (active) | 743 nM (active) |  |  | inactive |  | inactive | 2930 nM (active) | inactive | 
OCCN1C[C@H](O)[C@@H](O)[C@H](O)[C@@H]1CO |  | inactive | inactive |  |  | inactive | inactive | inactive | inactive | inactive | inactive |  | inactive | inactive | inactive |  |  |  |  | 
CO[C@@H]1[C@@H](O)[C@H](O)[C@@H](n2c3c(Cl)cccc3c3c4c(c5c6cccc(Cl)c6[nH]c5c32)C(=O)NC4=O)O[C@@H]1CO |  | 4690 nM (active) | 418 nM (active) | 1370 nM (active) |  | 2640 nM (active) |  | inactive |  | 2350 nM (active) | 93.5 nM (active) | 118 nM (active) | 306 nM (active) | 296 nM (active) | 1210 nM (active) | 1850 nM (active) | 827 nM (active) | 928 nM (active) | 1650 nM (active) | 4650 nM (active)
CNC(=O)c1ccc(Nc2cc(Nc3ccccc3S(=O)(=O)C(C)C)c3cc[nH]c3n2)nc1 |  | 18700 nM (active) |  | 4850 nM (active) | 9350 nM (active) | 5900 nM (active) | 5900 nM (active) | inactive |  | 5900 nM (active) | 1480 nM (active) | 93.5 nM (active) | 544 nM (active) | 1660 nM (active) |  | 1470 nM (active) | 1170 nM (active) | 2610 nM (active) | 2930 nM (active) | 
CCOC(=O)[C@H](CCc1ccccc1)N[C@@H](C)C(=O)N1[C@@H](C(=O)O)C[C@H]2CCC[C@@H]21 |  | 18700 nM (active) | 3320 nM (active) | 24300 nM (active) | 16600 nM (active) | 18700 nM (active) | 18700 nM (active) | inactive | 18700 nM (active) | 11800 nM (active) | 18700 nM (active) |  | 19300 nM (active) | 14800 nM (active) | 4820 nM (active) |  |  |  |  | 
